What is called AC50 is the concentration at which the activity in the assay is half-maximal.

Molecules are shown by their SMILES. Calls of active or inactive are those of the source. How the source made its calls: active means hit-call score of the fitted dose curve at least 0.9, where 1 is the maximum; inactive means score below 0.9.

Sequence of human Adrenoceptor beta1 Antagonism, ADRB1 (gene 153) (P08588 whole entry, looked up): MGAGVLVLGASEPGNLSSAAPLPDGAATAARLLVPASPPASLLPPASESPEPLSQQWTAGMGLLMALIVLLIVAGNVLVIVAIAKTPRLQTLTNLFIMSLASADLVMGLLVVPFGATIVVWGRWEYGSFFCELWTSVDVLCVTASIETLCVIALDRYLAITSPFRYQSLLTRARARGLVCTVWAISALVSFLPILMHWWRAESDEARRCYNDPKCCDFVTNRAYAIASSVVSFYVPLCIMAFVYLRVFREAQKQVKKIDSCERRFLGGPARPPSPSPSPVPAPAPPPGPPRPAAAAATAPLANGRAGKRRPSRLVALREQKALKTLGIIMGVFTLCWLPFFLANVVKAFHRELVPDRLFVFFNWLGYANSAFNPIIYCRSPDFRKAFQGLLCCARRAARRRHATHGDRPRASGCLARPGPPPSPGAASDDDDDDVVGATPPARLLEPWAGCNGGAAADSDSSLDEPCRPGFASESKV

The experiment concerns the target human Adrenoceptor beta1 Antagonism, ADRB1 (gene 153) (UniProt P08588). The experiment is described as follows: ERF_TW_GPCR_hADRB1: Eurofins (ERF) G Protein-Coupled Receptor (GPCR) Radioligand Binding LeadHunter Assay for human Adrenoceptor beta1 Antagonism. Here is the method:
ERF_TW_GPCR_hADRB1 is a biochemical, single-readout assay that uses extracted gene-proteins in a cell-free assay. Measurements were taken 2 hour after chemical dosing in a 96-well plate. See beta1 Human Adrenoceptor GPCR Binding (Antagonist Radioligand) Assay, Panlabs.ERF_TW_GPCR_hADRB1 is an assay component calculated from the ERF_TW_GPCR_hADRB1 assay. It is designed to measure radioligand binding using a type of binding reporter as detected by scintillation counting with radiometry technology.Data from the assay component ERF_TW_GPCR_hADRB1 was analyzed at the assay endpoint, ERF_TW_GPCR_hADRB1, in the positive analysis fitting direction relative to DMSO as the negative control and baseline of activity. Using a type of binding reporter, loss-of-signal activity can be used to understand changes in radioligand binding as they relate to gene ADRB1. To generalize the intended target to other relatable targets, this assay endpoint is annotated to the gpcr intended target family, where the subfamily is adrenoceptor.
Human recombinant adrenergic beta1 receptors expressed in HEK 293 cells are used in modified Tris-HCl buffer pH 7.4. A 25 ug aliquot is incubated with 0.03 nM [125I]Cyanopindolol for 120 minutes at 25C. […] Receptors are filtered and washed, the filters are then counted to determine [125I]Cyanopindolol specifically bound. […]
Take `O=C(/C=C/c1ccc(O)cc1)CC(=O)/C=C/c1ccc(O)cc1`: the concentration at half-maximal activity (AC50) was 1.13 µM (active).

These data come from PubChem BioAssay AID2284145 (EPA ToxCast).
